This is an account of results in PubChem BioAssay (NCI).

Molecules are shown by their SMILES. The panel holds about 83,000 compounds, 20% with a hit somewhere; the sample as a whole holds those more often.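 Values shown are percent growth following 48 h exposure of cells in 96-well plates to a single concentration of compound; below 10 was considered active.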 Values without a mark were called inactive. The source made the active and inactive calls.

Among the test systems are HCT-15 colon; HT29 colon; SNB-75 CNS; SNB-19 CNS; U251 CNS; PC-3 prostate; SK-MEL-5 melanoma; UACC-62 melanoma; LOX IMVI melanoma; SK-MEL-28 melanoma.
Common to all, as to assay: NCI-60 one-dose screen, 48 h (100 = growth as untreated, 0 = no growth, -100 = all killed)
What all share (conditions): 10 µM unless noted

On to `CN(Cc1ccccc1)S(=O)(=O)/N=C1\NC(=O)NC1=C(Cl)Cl`, for which the growth in the assay with HCT-15 colon was -69% (active); in the assay on HT29 colon, 48%; in the assay on SNB-75 CNS it was 107%; in the assay on SNB-19 CNS it was 68.6%; in the assay on U251 CNS it was 18.8%; with PC-3 prostate it was 35.6%. Moreover, the growth was 95.7% in the assay on SK-MEL-5 melanoma, 62.2% in the assay with UACC-62 melanoma, -84.5% (active) in the assay with LOX IMVI melanoma and 11.2% in the assay with SK-MEL-28 melanoma.

For `CCCn1cnc2c(c1=N)C(c1ccc(F)cc1)c1sc3c(CC)cccc3c1O2` (stereo not given), the growth in the assay on HCT-15 colon is 12.6%; in the assay on HT29 colon, 9.3% (active); with SNB-75 CNS it was 14.8%; in the assay with SNB-19 CNS, 15.3%; in the assay on U251 CNS, 18.5%; in the assay with PC-3 prostate it was 24%. Further, the growth is -12.2% (active) in the assay with SK-MEL-5 melanoma, 14% with UACC-62 melanoma, 5.54% (active) with LOX IMVI melanoma and 40.4% in the assay with SK-MEL-28 melanoma.

Regarding `O=C1Nc2ccccc2/C1=C/c1ccc(COCC2CO2)n1-c1ccc(O)cc1` (stereo not given), the growth in the assay on HCT-15 colon is 107%; with HT29 colon, 110%; in the assay on SNB-75 CNS, 95.1%; in the assay on SNB-19 CNS, 97.7%; with U251 CNS it was 99.4%; in the assay on PC-3 prostate, 101%. The growth was 101% in the assay with SK-MEL-5 melanoma, 96% in the assay with UACC-62 melanoma, 79.6% in the assay on LOX IMVI melanoma and 106% in the assay with SK-MEL-28 melanoma.

On to `Cc1ccc(C2=NN(C)C(=O)C3(CCCC3)C2)cc1`, for which the growth was 101% with HCT-15 colon; 106% in the assay on HT29 colon; 93.5% in the assay with SNB-75 CNS; 105% with SNB-19 CNS; 103% in the assay with U251 CNS; 102% with PC-3 prostate. For the same molecule, the growth in the assay on SK-MEL-5 melanoma is 101%; in the assay with UACC-62 melanoma, 98.5%; with LOX IMVI melanoma it was 100%; with SK-MEL-28 melanoma, 103%.

On to `CNC(=O)c1cc(-c2ccc(NC(=S)Nc3cc(C(F)(F)F)cc(C(F)(F)F)c3)cc2)nc2cccnc12`, for which the growth is 107% in the assay with HCT-15 colon; 108% in the assay with HT29 colon; 49.1% with SNB-75 CNS; 104% in the assay with SNB-19 CNS; 103% with U251 CNS; 80.6% in the assay with PC-3 prostate. Further, the growth with SK-MEL-5 melanoma was 92.7%; with UACC-62 melanoma, 95.3%; with LOX IMVI melanoma, 93.9%; in the assay on SK-MEL-28 melanoma, 103%.

Take `C#CC(=O)N(c1ccc(OC)cc1OC)C(C(=O)NCC(=O)OCC)c1cccs1` (stereo not given): the growth was 56.6% with HCT-15 colon; -7.89% (active) with HT29 colon; -71% (active) in the assay on SNB-75 CNS; 77.1% with SNB-19 CNS; 5.16% (active) in the assay on U251 CNS; -13.2% (active) in the assay on PC-3 prostate. In addition, the growth in the assay with SK-MEL-5 melanoma was 99.3%; in the assay with UACC-62 melanoma it was 82.6%; in the assay on LOX IMVI melanoma, -78.8% (active); with SK-MEL-28 melanoma, 92.4%.

In the case of `CC(=O)C1=C(C)NC(NN)=NC1c1cccc(Cl)c1` (stereo not given), the growth is 102% in the assay with HCT-15 colon; 111% in the assay with HT29 colon; 95.9% with SNB-75 CNS; 103% in the assay with SNB-19 CNS; 95% in the assay with U251 CNS; 96.9% with PC-3 prostate. For the same molecule, the growth in the assay with SK-MEL-5 melanoma was 106%; in the assay with UACC-62 melanoma, 93.9%; in the assay with LOX IMVI melanoma, 111%; in the assay with SK-MEL-28 melanoma it was 106%.

Turning to `Nc1nc(N)c2c(n1)NC(c1ccc(Cl)cc1)CC(c1ccc(Nc3nc(NCCO)nc(N4CCOCC4)n3)cc1)=N2` (stereo not given), the growth is 53.7% in the assay on HCT-15 colon; 57.2% in the assay with HT29 colon; 72.5% in the assay with SNB-75 CNS; 87.4% in the assay on SNB-19 CNS; 59.5% with U251 CNS; 64% in the assay on PC-3 prostate. The growth in the assay with SK-MEL-5 melanoma was 67.4%; with UACC-62 melanoma it was 89.9%; in the assay with LOX IMVI melanoma, 61.2%; in the assay with SK-MEL-28 melanoma, 83.5%.

In the case of `CC1(C)[C@@H](O)CC[C@]2(C)[C@H]3CC[C@@H]4[C@H]5[C@H](C(=O)/C=C\c6ccccn6)CC[C@]5(O)CC[C@@]4(C)[C@]3(C)CC[C@@H]12`, the growth was 15% with HCT-15 colon; 28% in the assay with HT29 colon; 26.2% in the assay on SNB-75 CNS; 48.3% in the assay on SNB-19 CNS; 37.7% with U251 CNS; 39.9% in the assay on PC-3 prostate. Moreover, the growth is 54.1% with SK-MEL-5 melanoma, 41.7% in the assay on UACC-62 melanoma, -21.8% (active) in the assay on LOX IMVI melanoma and 51.4% in the assay with SK-MEL-28 melanoma.

Consider `CS(=O)(=O)Nc1cc(-c2ccc3ncc(C#N)c(NCc4ccccc4O)c3c2)cnc1Cl`, for which the growth with HCT-15 colon was 8.71% (active); in the assay with HT29 colon it was 15.5%; in the assay with SNB-75 CNS, 32.3%; with SNB-19 CNS it was 11.9%; in the assay on U251 CNS it was 13.6%; with PC-3 prostate, 9.68% (active). The growth is -90.3% (active) with SK-MEL-5 melanoma, -25.3% (active) in the assay on UACC-62 melanoma, -34.5% (active) with LOX IMVI melanoma and 5.12% (active) with SK-MEL-28 melanoma.

Regarding `COc1ccc(N2CCN(C3=C(Cl)C(=O)C(C)=C(C)C3=O)CC2)cc1`, the growth with HCT-15 colon is 110%; with HT29 colon, 120%; in the assay with SNB-75 CNS, 107%; in the assay with SNB-19 CNS it was 99.1%; in the assay with U251 CNS, 100%; in the assay on PC-3 prostate it was 92.3%. Moreover, the growth with SK-MEL-5 melanoma was 97.6%; in the assay on UACC-62 melanoma, 88.5%; in the assay on LOX IMVI melanoma, 91.4%; in the assay with SK-MEL-28 melanoma it was 118%.

Turning to `COC(=O)C1(C)CCC[C@]2(C)[C@H]3C[C@H]4C(C(C)C)=C[C@]3(CC[C@@H]12)[C@H]1[C@@H]4[C@@H](OC(=O)c2ccco2)CC[C@@H]1OC(=O)c1ccco1` (stereo not given in full), the growth is 107% in the assay on HCT-15 colon; 116% with HT29 colon; 97.8% in the assay with SNB-75 CNS; 98.4% in the assay on SNB-19 CNS; 100% with U251 CNS; 87.9% with PC-3 prostate. Further, the growth is 102% with SK-MEL-5 melanoma, 92.6% in the assay on UACC-62 melanoma, 111% in the assay on LOX IMVI melanoma and 104% with SK-MEL-28 melanoma.

Consider `COC(=O)c1ccc(NC2=C/C(=N/S(=O)(=O)c3ccc(C(=O)O)cc3)c3ccccc3C2=O)cc1`, for which the growth is 61.7% with HCT-15 colon; 112% with HT29 colon; 172% in the assay on SNB-75 CNS; 88.6% in the assay on SNB-19 CNS; 2.7% (active) with U251 CNS; 16.6% in the assay on PC-3 prostate. Moreover, the growth in the assay on SK-MEL-5 melanoma is -35.6% (active); in the assay on UACC-62 melanoma it was -24.1% (active); in the assay with LOX IMVI melanoma it was -65% (active); in the assay on SK-MEL-28 melanoma it was -32.6% (active).
